Results reported in ChEMBL document CHEMBL3988442, “University of Dundee, Small-Polar-MMV Screening Library” (2021).

What was measured:
[1] = target: T1, Aspartate--tRNA(Asp/Asn) ligase (Mycobacterium tuberculosis (strain ATCC 25618 / H37Rv)) (UniProt P9WFW3); experiment: Assay for Asp RNA synthetase-1 from Mycobacterium tuberculosis; assay type: functional; set-up: scale not given: direction of the effect not stated beside the values; conditions: 30 µM; also: in the data most compounds retested in dose-response had high values
T1 sequence (whole entry): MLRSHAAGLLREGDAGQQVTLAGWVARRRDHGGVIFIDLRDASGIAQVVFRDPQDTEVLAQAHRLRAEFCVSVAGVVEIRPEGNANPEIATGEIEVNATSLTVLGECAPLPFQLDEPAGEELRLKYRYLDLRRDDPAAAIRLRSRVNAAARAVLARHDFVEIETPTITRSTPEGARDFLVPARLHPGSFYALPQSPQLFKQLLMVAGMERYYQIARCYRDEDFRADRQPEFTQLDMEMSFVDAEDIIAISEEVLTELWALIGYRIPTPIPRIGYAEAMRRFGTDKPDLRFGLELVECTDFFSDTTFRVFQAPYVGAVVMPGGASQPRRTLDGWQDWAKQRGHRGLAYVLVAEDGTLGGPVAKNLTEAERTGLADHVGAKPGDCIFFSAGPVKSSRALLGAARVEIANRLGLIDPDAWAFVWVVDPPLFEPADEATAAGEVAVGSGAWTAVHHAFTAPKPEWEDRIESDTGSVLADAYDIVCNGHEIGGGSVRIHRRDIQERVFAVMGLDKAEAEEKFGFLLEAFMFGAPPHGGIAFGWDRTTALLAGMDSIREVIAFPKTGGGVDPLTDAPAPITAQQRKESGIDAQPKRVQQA

[2] = target: Shiga toxin 2 (Escherichia coli O157:H7) (UniProt P09385+P09386); experiment: E. coli 0.157:H7 Shiga Toxin SOP - stx2 screening assay; assay type: functional; set-up: scale not given: direction of the effect not stated beside the values; conditions: 30 µM

Structure (SMILES)	Percent Effect [1]	Percent Effect [2]
Cc1cnc(CN(C)C2CCN(CCc3ccccn3)CC2)cn1	4.34%	10.4%
CC(C)n1c(C2CCCN(Cc3ccnn3C)C2)nc2ccccc21 (centres undefined)	-2.04%	1.29%
Fc1cccc(CN2CCO[C@H]3[C@@H](OCc4ccccn4)CC[C@@H]32)c1	0.564%	-1.04%
CS(=O)(=O)NCCCNC(=O)c1cccnc1O	5.28%	-16.3%
COCCOc1cccc(C(=O)N2CCCC(n3cccn3)C2)c1 (centres undefined)	1.18%	-14.5%
Cc1cc(C(=O)N2CCCC(n3cncn3)C2)c(C)n1C1CC1 (centres undefined)	-2.4%	9.3%
Cc1cccc(CN2C(=O)CO[C@@H]3CN(Cc4nccn4C)C[C@H]32)c1	-0.971%	-7.92%
C[C@@H]1CN(C(=O)c2cnc(C3CC3)nc2)CC[C@@]1(O)C1CCOCC1	1.53%	0.847%
CCN(CC)C(=O)CCc1c(C)nc2cc(O)nn2c1C	-1.56%	-6.53%
CN(C)S(=O)(=O)N1CCC(Oc2ccc(C#N)cn2)CC1	5.76%	-4.88%
CCc1noc(C(C)N2CCN(Cc3nc(C)c(C)o3)CC2)n1 (centres undefined)	-6.81%	10.2%
CC1CCCN(C(=O)c2cccc(CS(C)(=O)=O)c2)C1 (centres undefined)	-4.9%	-32%
c1coc(-c2noc(CN3CC(n4cccn4)C3)n2)c1	-3.52%	24.7%
CN(Cc1ccco1)[C@@H]1CN(Cc2ccco2)[C@@H]2CCCO[C@H]12	-1.66%	0.222%
Cc1ccc(C(=O)NCCS(C)(=O)=O)c(=O)[nH]1	-3.5%	-4.7%
CC1c2ncc(CNC(=O)C3CC3)n2CCN1Cc1cnn(C)c1 (centres undefined)	7.02%	-27.6%
COc1cccc(CN2C[C@@H]3COC[C@]3(COCc3ccncc3)C2)c1	2.95%	5.94%
Cc1cncc(C2CCCN(C(=O)c3scnc3C)C2)n1 (centres undefined)	-4.36%	-1.58%
CN(CCOc1cccc(CNC(=O)C2CC2)c1)C1CCOCC1	-1.13%	-0.044%
Cn1ccc2ccc(C(=O)N3CCN(C(=O)N4CCOCC4)CC3)cc21	-0.0331%	7.14%
CCOCC1CN(Cc2ccc(OC)cc2)Cc2nn(C)cc21 (centres undefined)	11.4%	-5.58%
c1ccc2cc(OCCN3CCn4c(nnc4C4CC4)C3)ccc2c1	3.95%	-16.6%
c1cnn(CCN2CCOC(Cn3cncn3)C2)c1 (centres undefined)	0.685%	-9.56%
O=c1cccnn1CC1CN(Cc2ccsc2)Cc2nccn2C1 (centres undefined)	7.43%	5.53%
O=C(c1cccnc1N1CCOCC1)N1CCCC1Cn1cccn1 (centres undefined)	-2.94%	31.6%
COc1ccc2cc(C(=O)N3CCCCC3Cn3cccn3)[nH]c2c1 (centres undefined)	-2.15%	16.3%

Structure (SMILES)	Percent Effect [1]	Percent Effect [2]
CCOCC(=O)NC1(c2cccc(Br)c2)CC1	1.26%	-5.68%
CCC(CNC(=O)Nc1cnn(CC)c1)N1CCCC1 (centres undefined)	-2.08%	1.4%
CCc1c(C(=O)N2CCN(c3ncccn3)CC2)cnn1C(C)(C)C	3.62%	30.7%
COc1ccc(CN2CCC3(CC(Nc4ccncn4)C3)C2)c(OC)c1 (centres undefined)	-0.368%	-11.8%
CCn1ccnc1CN1CCN(CC(O)c2ccccc2)CC1 (centres undefined)	-5.63%	-31%
CCc1nc(CN2CCCC(NCc3nc4cccnc4[nH]3)C2)no1 (centres undefined)	-3%	-27.7%
CC(O)CN1CCN(Cc2nnc(C3CC3)o2)CC1 (centres undefined)	0.971%	-17.9%
COc1cc(C(=O)N2CCCS2(=O)=O)ccc1C	-7.63%	-10.8%
Cc1nc(C2CCCN2Cc2nnc(C3CC3)o2)no1 (centres undefined)	1.34%	20%
O=C(c1n[nH]c(=O)c2ccccc12)N1CCCCC1c1ccn[nH]1 (centres undefined)	-1.09%	17.2%
Cc1cc2n(n1)CC(CNCc1ccc(-n3cccn3)nc1)CN2 (centres undefined)	-2.59%	3.5%
Cc1cnc(CN2CCOC(CNc3cccnn3)C2)cn1 (centres undefined)	-2.97%	6.13%
N#CCCN(C(=O)CN1CCCC1c1ccsc1)c1ccccc1F (centres undefined)	-3.67%	4.76%
CS(=O)(=O)c1ccc(CNC2CCCN(c3cccnn3)C2)cc1 (centres undefined)	-4.64%	4.3%
Cc1cc(=O)n(CC(=O)NCC2CCCO2)c(-c2ccc(F)cc2)n1 (centres undefined)	5.94%	-51.4%
O=C(Nc1cccc(CN2CCOC2=O)c1)N1CCOCC1	1.78%	-57.1%
c1cnn(CC2CCCN2c2ncnc3sccc23)c1 (centres undefined)	5.36%	26.3%
O=C(NCCNc1ccccn1)N1CCSCC1	-5.89%	16.3%
CCc1ccsc1C(=O)N1CCN(C(=O)CC(F)(F)F)CC1	-0.116%	-16.6%
CN(Cc1cccs1)C(=O)CN1CCCC1Cn1cncn1 (centres undefined)	5.56%	-62.3%
CS(=O)(=O)N1CCC2(CN(C(=O)c3cccnc3)C2)C1	-2.07%	-24.7%
O=C(NCc1cccnc1)C1=NN(c2ccccc2)C(=O)CN1	14.8%	-1.16%
O=C(c1ccc(Cl)cc1)N1CCCn2nnc(Cn3cccn3)c2C1	-1.14%	-4.47%
CC(C)c1nc(CN(C)C2CCN(CCNS(C)(=O)=O)C2)no1 (centres undefined)	0.0463%	-26.6%
Cc1nn(C)c(C)c1NC(=O)CN1CCc2c(nc(C3CC3)n2C)C1	-0.703%	-17.4%
Cc1cnc(CN(C)C2CCN(CC(=O)Nc3nncs3)C2)o1 (centres undefined)	3.17%	-13.8%
